Sfp inh = blocks B. subtilis Sfp PPTase activity; Potency, µM, actives largely listed as inhibitors; Q9F4F7; 310,000 compounds, 3.5% hits; Biochemical Sfp PPTase activity, qHTS;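 note: the enzyme is Sfp with the accession as filed and its product quenches rhodamine fluorescence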
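Sfp 15 nM + cpd, 15 min RT; start w/ rhodamine-CoA 5 uM, BHQ-2-YbbR 12.5 uM (final); 50 mM Hepes pH 7.6, 10 mM MgCl2, 0.01% NP-40, 0.01% BSA; read 525/598 nm at 0 and 30 min.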
PLK1 PBD block = inhibitors of human PLK1 polo-box domain binding; AID 720504; P53350; 360,000 compounds, 2.8% hits; Plk1 PBD binding of FITC phosphopeptide, fluorescence polarization; Potency, µM, hits mostly inhibitors; note: series mostly up to about 57 µM; nearly all actives have a fitted effect of over 65% in size
Target sequence (P53350 whole entry, looked up, the tested form may be a part): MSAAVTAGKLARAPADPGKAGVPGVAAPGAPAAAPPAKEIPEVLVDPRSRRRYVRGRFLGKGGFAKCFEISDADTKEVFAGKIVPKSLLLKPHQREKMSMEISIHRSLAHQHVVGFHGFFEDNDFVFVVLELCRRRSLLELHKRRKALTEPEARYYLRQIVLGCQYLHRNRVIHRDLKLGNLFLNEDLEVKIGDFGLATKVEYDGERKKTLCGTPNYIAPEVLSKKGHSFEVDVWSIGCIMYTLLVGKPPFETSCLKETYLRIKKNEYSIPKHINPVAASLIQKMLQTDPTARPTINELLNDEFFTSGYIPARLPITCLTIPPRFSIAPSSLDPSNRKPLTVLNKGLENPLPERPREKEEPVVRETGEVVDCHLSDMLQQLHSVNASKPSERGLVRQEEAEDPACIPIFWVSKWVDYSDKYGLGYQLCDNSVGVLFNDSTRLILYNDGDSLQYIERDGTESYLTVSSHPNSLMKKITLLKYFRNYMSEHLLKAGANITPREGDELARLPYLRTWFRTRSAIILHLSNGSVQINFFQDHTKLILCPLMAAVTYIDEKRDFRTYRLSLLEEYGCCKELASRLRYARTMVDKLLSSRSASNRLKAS
IDH1 R132H inh = inhibitors of human mutant IDH1 R132H. O75874. IDH1-R132H enzyme, NADPH consumption, diaphorase/resazurin fluorescence. Potency, µM (titrated, usually from 76.6 µM), most hits filed as inhibitors. 390,000 compounds, 0.093% hits. AID 602179; note: nearly all actives have a fitted effect of over 65% in size
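IDH1-R132H (0.5 ug/mL dispensed) in pH 7.5 Tris buffer was preincubated 30 min with compound, then given a substrate mix of 0.016 mM NADPH and 2 mM alpha-KG for 80 min at room temperature; remaining NADPH was read by diaphorase/resazurin fluorescence.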
rTrxR1 inhibitor = blocks rat thioredoxin reductase 1 | 390,000 compounds, 1% hits | Potency, µM (top dose mostly 114 µM), most hits filed as inhibitors | O89049 | recombinant rTrxR1, NADPH fluorescence consumption, selenite substrate; note: nearly all actives have a fitted effect of over 65% in size
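Rat TrxR1 (90 nM in the dispensed reagent) was pre-reduced with 400 uM NADPH for 5 min at room temperature, then incubated with compound for 15 min. After 400 uM selenite was added, NADPH fluorescence (Ex 340/Em 450 nm) was followed for 8 min.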
VDR inhibitor = blocks the human vitamin D receptor | P11473 | VDR-SRC2-3 peptide fluorescence polarization, 2 h | Potency, µM, hits mostly inhibitors | 400,000 compounds, 0.93% hits
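Inhibition of the VDR/SRC2-3 peptide interaction is quantified by fluorescence polarization. Compounds (23 nl, pintool) incubate with the reagents for 2 hours at ambient room temperature.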
TrxR1 substrate = rat thioredoxin reductase 1 substrate activity; O89049; purified TrxR1 substrate turnover, NADPH consumption readout; Potency, µM (highest dose often 114 µM); 390,000 compounds, 0.01% hits; note: nearly all actives have a fitted effect of over 50% in size
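Rat TrxR1, dispensed at 90 nM, was prereduced with 400 uM NADPH (final) for 5 min at ~22 deg C, then incubated with compound 15 min before 400 uM selenite. A first-read NADPH fluorescence drop versus no-compound background flagged substrates.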
Each line names hits and unclear results; the compound was inactive in the other large screens; ! = a repeat was not active. An excerpt weighted towards active compounds, which were near 5.2% of everything screened. Calls come from the whole dose curve; as a rule, active = well fitted curve in the direction sought with a large enough effect; inconclusive = small, poorly fitted or top-dose-only effect, or another doubt; inactive = no such curve, though single readings can be large; an effect the other way counts as inactive or inconclusive.

COCCCNC(=O)c1cc(S(=O)(=O)N2CCOCC2)ccc1SCc1cccc(OC)c1OC	Sfp inh 50.1µM
O=C(CSc1nc2cc(Cl)ccc2s1)NC(=O)NCc1ccco1	Sfp inh 89.1µM, rTrxR1 inhibitor inconclusive
Nc1nc(SCC(=O)Nc2ccc(Cl)cn2)n[nH]1	PLK1 PBD block 30µM
Cc1cccc(-c2nc(NCCN(C)C)c3ccccc3n2)c1	none (no result: Sfp inh, rTrxR1 inhibitor, VDR inhibitor, TrxR1 substrate)
Nc1ccc(C(=O)N/N=C/c2cn(Cc3ccccc3F)c3ccccc23)cc1	none
Cc1cccc(OCc2nnc(SCC(=O)NCc3ccc4c(c3)OCO4)o2)c1	none (no result: Sfp inh, rTrxR1 inhibitor, VDR inhibitor, TrxR1 substrate)
COc1cccc(OC)c1C(=O)Nc1ccc2c(c1)CCCN2S(=O)(=O)c1ccc(C)cc1	PLK1 PBD block 11µM, VDR inhibitor inconclusive
COc1cccc(NC(=O)c2sc3ncn(CC(=O)N4CCN(c5ccccn5)CC4)c(=O)c3c2C)c1	PLK1 PBD block 13µM, VDR inhibitor 25µM
CC(=O)N1c2c(cc(Br)cc2S(=O)(=O)N2CCN(c3ccccc3)CC2)CC1C (stereo not drawn)	none (no result: Sfp inh, PLK1 PBD block)
C1=C(c2ccc(-c3ccccc3)cc2)Nc2ncnn2C1c1ccco1 (stereo not drawn)	Sfp inh inconclusive, PLK1 PBD block 4.7µM, rTrxR1 inhibitor inconclusive
CCN(CC)CCCNC(=S)N(Cc1ccco1)Cc1cc2cc3c(cc2[nH]c1=O)OCCO3	Sfp inh 79µM (no result: PLK1 PBD block, IDH1 R132H inh, rTrxR1 inhibitor, VDR inhibitor, TrxR1 substrate)
Cc1cccc(N2CCN(C(=O)CCS(=O)(=O)c3ccc4c(c3)NC(=O)CO4)CC2)c1C	PLK1 PBD block 12µM, VDR inhibitor inconclusive
C[C@H](N)C(=O)NCC(=O)N[C@H]1CSSC[C@@H](C(=O)O)NC(=O)[C@H](CO)NC(=O)[C@H]([C@@H](C)O)NC(=O)[C@H](Cc2ccccc2)NC(=O)[C@H]([C@@H](C)O)NC(=O)[C@H](CCCCN)NC(=O)[C@@H](Cc2c[nH]c3ccccc23)NC(=O)[C@H](Cc2ccccc2)NC(=O)[C@H](Cc2ccccc2)NC(=O)[C@H](CC(N)=O)NC(=O)[C@H](CCCCN)NC1=O	none (no result: PLK1 PBD block, IDH1 R132H inh, rTrxR1 inhibitor, TrxR1 substrate)
CC1CC2(CC(C)(C(=O)CSc3n[nH]c(-c4ccccc4Cl)n3)OC2=O)C(=O)O1 (stereo not drawn)	PLK1 PBD block inconclusive, rTrxR1 inhibitor inconclusive
O=C(O)c1cc(C(=O)O)c(C(=O)N(Cc2cccc(Oc3ccccc3)c2)[C@H]2CCCc3ccccc32)cc1C(=O)O	none (no result: PLK1 PBD block, IDH1 R132H inh, rTrxR1 inhibitor, TrxR1 substrate)
COC(=O)c1cc(=O)nc2sc3cc(OC)ccc3n12	none
S=c1[nH]nc(COc2ccccc2)n1/N=C/c1ccc(Cl)cc1Cl	PLK1 PBD block inconclusive
CCC(=O)Nc1cccc(C2=NOC3(C2)C[C@@H](C(N)=O)N(C(=O)CC)C3)c1 (stereo partly drawn)	none
CCCc1nc([N+](=O)[O-])c(S(=O)(=O)c2ccccc2)n1CC(C)C	rTrxR1 inhibitor 2.8µM
COc1ccc(/C=N/N2CCOCC2)cc1O	none
CC1CCC(=O)N(CCOc2ccccc2)CC1 (stereo not drawn)	PLK1 PBD block 27µM, VDR inhibitor inconclusive
OC(CN1CCN(c2ccccn2)CC1)Cn1c2ccc(Cl)cc2c2cc(Cl)ccc21 (stereo not drawn)	rTrxR1 inhibitor inconclusive
CC1(C)Cc2c(c(-c3ccco3)nc3sc4c(NCC5CCCO5)ncnc4c23)CO1 (stereo not drawn)	Sfp inh 20µM, PLK1 PBD block inconclusive, rTrxR1 inhibitor inconclusive, VDR inhibitor 89µM
Cc1ccc(NC(=O)C(=O)NNC(=O)c2ccccc2C)cc1Cl	none
Nc1c(C(=O)Nc2ccc(F)cc2)sc2nc(-c3ccco3)ccc12	Sfp inh 7.94µM, rTrxR1 inhibitor inconclusive
O=c1[nH]c(Cc2ccc(F)cc2)nc2scc(-c3ccc(F)cc3)c12	PLK1 PBD block 6µM, VDR inhibitor inconclusive
CCN(CC)c1ccc(C(=O)NNC(=O)CCl)cc1	Sfp inh inconclusive, rTrxR1 inhibitor inconclusive
O=C1C=C(O)c2ccccc2C1=O	Sfp inh 79.4µM!, VDR inhibitor 8.91µM (no result: PLK1 PBD block, IDH1 R132H inh, rTrxR1 inhibitor, TrxR1 substrate)
CCOc1ccc2nc(SCC(=O)NC(=O)NCc3ccco3)sc2c1	none
COc1cc(Cl)c(C)cc1N1C(=O)CN(Cc2ccccc2)C1=S	Sfp inh inconclusive, PLK1 PBD block 24µM
CCOC(=O)c1cc(-c2ccccc2)n(CCC(=O)Nc2ccc(Cl)c(C(F)(F)F)c2)c1C	none (no result: Sfp inh, PLK1 PBD block)
Cc1ccc(-c2csc3nc(-c4ccncc4)[nH]c(=O)c23)cc1	PLK1 PBD block 17µM
N[C@@H](C(=O)O)c1cc(O)ccc1Cl	none (no result: PLK1 PBD block, IDH1 R132H inh, rTrxR1 inhibitor, TrxR1 substrate)
CC(=O)Nc1ccc2c(O)cc(S(=O)(=O)O)cc2c1	none (no result: Sfp inh)
COc1ccccc1-n1c(N)c(C(N)=O)sc1=S	Sfp inh inconclusive, PLK1 PBD block 18.9µM
CCc1ccc(S(=O)(=O)N2CCN(c3ccccc3OC)CC2)cc1	none
C/C=C/C(=O)N1CC2(CC(c3cccc(NC(=O)/C(C)=C/C)c3)=NO2)C[C@H]1C(N)=O (stereo partly drawn)	none
